{"source": "PubChem BioAssay (Tox21)", "note": "Where “and” joins values, the source holds several entries; their conditions need not be identical. Equal values may be shown once. Records with an inconclusive call do not appear. A call without a number means that no potency is given here. Unmarked numbers belong to inactive results. Calls of active or inactive are those of the source. Calls follow the shape of the dose curve; as a rule, active = well fitted activation curve with a large enough effect in the repeat runs; inconclusive = weak or mixed curves; inactive = flat fitted curve, though single readings scatter."}
{"assay": "A CellTox Green Cytotoxicity Assay to monitor cytotoxicity in HepG2 cells - 24 hour (AID 1224878); also: nearly all actives have a fitted effect of over 45% in size; also: potency is read from the fitted curve at half-maximal effect", "details": "CellTox Green fluorescence; series mostly up to 76.8 µM", "description": "National Center for Advancing Translational Sciences [NCATS]\nNIH Chemical Genomics Center [NCGC]\nU.S. Environmental Protection Agency [EPA]\nNational Institutes of Environmental Health Sciences [NIEHS]\nNational Toxicology Program [NTP]\nCell-based models are critical for drug discovery. Determining the natural cytotoxic effects resulting from test compounds is an essential research activity. A CellTox Green Cytotoxicity Assay to monitor cytotoxicity in real time of continues cell culture during 40 hours of the compound treatment was used to screen Tox21 10K library compounds in HepG2 cells. CellTox Green Cytotoxicity Assay is a nonlytic, homogeneous, biofluorescent method to measure cytotoxicity in cell culture after experimental manipulation. The assay system uses a proprietary asymmetric cyanine dye that is excluded from viable cells but preferentially stains the dead cell's DNA. […] Viable cells produce no appreciable increases in fluorescence. Therefore, the fluorescence signal produced by the binding interaction with dead cell DNA is proportional to cytotoxicity.\nThe mixture of HepG2 cell suspension and reagents were dispensed at 600cells/6 ul/well in 1536-well tissue culture treated black solid bottom plates using a Multidrop dispenser. After the assay plates were incubated at a 37 C/5% CO2 incubator for 5 hours, 23 nL of compounds dissolved in DMSO, positive and negative controls was transferred to the assay plate by a pintool work station. The plates were incubated at 37 C for 40 hours. The fluorescence intensity were measured at 0h, 8h, 16h, 24h, 32h and 40h time points using ViewLux plate reader during compound treatment."}
{"molecule": "CC1=CP(=O)(c2ccccc2)CC1", "note": "(stereo not given)", "Potency": "inactive"}
{"molecule": "CO[Si](CCC1CCC2OC2C1)(OC)OC", "note": "(stereo not given)", "Potency": "inactive"}
{"molecule": "C[C@]12CC[C@H]3C(=CCc4cc(O)ccc43)[C@@H]1CCC2=O", "Potency": "inactive"}
{"molecule": "CCCCCCC(C)Nc1ccc(Nc2ccccc2)cc1", "note": "(stereo not given)", "Potency": "inactive"}
{"molecule": "COC(=O)C1=C(C)NC(C)=C(C(=O)OCCCN2CCC(c3ccccc3)(c3ccccc3)CC2)C1c1cccc([N+](=O)[O-])c1", "note": "(stereo not given)", "Potency": "inactive"}
{"molecule": "CCCCOCC", "Potency": "inactive"}
{"molecule": "C=C(C)C(=O)OCCC[Si](Cl)(Cl)Cl", "Potency": "inactive"}
{"molecule": "CCCCCCCCCCCCOC(=O)c1cc(O)c(O)c(O)c1", "Potency": "48.8 µM (active) and 49 µM (active)"}
{"molecule": "CCCCCCCCCCCCCCNCCO", "Potency": "7.56 µM (active)"}
{"molecule": "CCN(CC)CCCN(c1ccccc1)C1Cc2ccccc2C1", "Potency": "23.9 µM (active)"}
{"molecule": "CCN(CC)CCSC(=O)C(c1ccccc1)c1ccccc1", "Potency": "inactive"}
{"molecule": "O=C(O)Cc1ccc(OCCNC[C@H](O)c2ccccc2)cc1", "Potency": "inactive"}
{"molecule": "Clc1ccc(C(Cn2ccnc2)OCc2ccsc2Cl)c(Cl)c1", "note": "(stereo not given)", "Potency": "21.3 µM (active)"}
{"molecule": "COc1cccc(O)c1", "Potency": "inactive"}
{"molecule": "CC(NCCC(c1ccccc1)c1ccccc1)c1ccccc1", "note": "(stereo not given)", "Potency": "16.9 µM (active)"}
{"molecule": "CCCCCCCC(=O)OCC", "Potency": "inactive"}
{"molecule": "C[C@@H]1CC[C@H]2C(C)(C)[C@H]3C[C@@]12CC[C@@]3(C)O", "Potency": "48.9 µM (active)"}
{"molecule": "Cc1cccc(N(C)C)c1", "Potency": "inactive"}
{"molecule": "c1ccc2c(c1)CCC2", "Potency": "inactive"}
{"molecule": "CCc1cccc(C)c1", "Potency": "inactive"}
{"molecule": "CN(C)CCN1CCOCC1", "Potency": "inactive"}
{"molecule": "Oc1c(Br)cc(Br)c2cccnc12", "Potency": "inactive"}
{"molecule": "CCCCCCCCCCOCC(O)CN", "note": "(stereo not given)", "Potency": "15.1 µM (active)"}
{"molecule": "COc1ccc2sc(C(=O)Nc3nnn[nH]3)c(OC(C)C)c2c1", "Potency": "inactive"}
{"molecule": "C#CC(O)CCC", "note": "(stereo not given)", "Potency": "inactive"}
{"molecule": "O=C1c2c(O)ccc(O)c2C(=O)c2c(NCCNCCO)ccc(NCCNCCO)c21", "Potency": "inactive"}
{"molecule": "O=C=NCc1cccc(CN=C=O)c1", "cytotoxicity": "0.14% [at 15.8 µM]"}
{"molecule": "CC[N+](CC)(CC)Cc1ccccc1", "Potency": "inactive"}
{"molecule": "ClC/C=C\\CCl", "Potency": "inactive"}
{"molecule": "O=C1NCCN1CCN1CCC(c2cn(-c3ccc(F)cc3)c3ccc(Cl)cc23)CC1", "Potency": "26.8 µM (active)"}
{"molecule": "C=C/C=C/C=C/CCCCC", "cytotoxicity": "-3.54% [at 15.8 µM]"}
{"molecule": "O=C(O)CC(=O)O", "Potency": "inactive"}
{"molecule": "O=Cc1ccc(F)cc1", "Potency": "inactive"}
{"molecule": "CC(=O)OC1CCCCC1", "Potency": "inactive"}
{"molecule": "CN(C)c1ccc(N=NS(=O)(=O)O)cc1", "Potency": "inactive"}
{"molecule": "CC(C)CCOCCC(C)C", "Potency": "inactive"}
{"molecule": "CCCCOc1ccc(C(=O)CCN2CCCCC2)cc1", "Potency": "19 µM (active)"}
{"molecule": "[O]=[Zr]", "Potency": "inactive"}
{"molecule": "CN(C)CCCN1c2ccccc2CCc2ccccc21", "Potency": "49 µM (active)"}
{"molecule": "C=CC(=C)CC/C=C(\\C)CCC=C(C)C", "cytotoxicity": "-0.282% [at 15.8 µM]"}
